Measurements reported in PubChem BioAssay.

test: EMT-state selective cytotoxicity in co-culture – imaging, PC-3E GFP, TEM4-18 mCherry, primary screen (AID 1345086); settings: PC-3E GFP / TEM4-18 mCherry co-culture, imaging cell counts; measured here: epithelial PC-3E GFP cell survival; at 1 µM;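 note: cells exposed to compound for 72 h before imaging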

SMILES	normalised cell number
CC(=O)C1=C(O)C=C2Oc3c(C(N)=O)c(O)cc(O)c3[C@@]2(C)C1=O	0.92
C=C1C(=O)O[C@@H]2C(=O)O[C@@H](CCCCCCCC)[C@H]12	1.04
O=C(Cc1ccccc1)NCC1O[C@@H](OC2C(NC(=O)Cc3ccccc3)C[C@@H](NC(=O)Cc3ccccc3)[C@H](OC3OC(COS(=O)(=O)O)[C@@H](OS(=O)(=O)O)[C@H](NC(=O)Cc4ccccc4)[C@H]3OS(=O)(=O)O)[C@H]2OS(=O)(=O)O)[C@H](OS(=O)(=O)O)[C@@H](OS(=O)(=O)O)C1OS(=O)(=O)O (stereo not given in full)	0.9
CCC(C)[C@H]1O[C@]2(C=C[C@@H]1C)C[C@@H]1C[C@@H](C/C=C(\C)[C@@H](OC3C[C@H](OC)C(O[C@H]4C[C@H](OC)[C@@H](O)[C@H](C)O4)[C@H](C)O3)[C@@H](C)/C=C/C=C3\COC4[C@H](OC)C(C)=C[C@@H](C(=O)O1)[C@]34O)O2 (stereo not given in full)	1.13
Oc1ccc2ccccc2c1Oc1ccc2ccccc2c1	0.86
O=C(O)C(O)C(O)C(O)C(O)C(=O)O (stereo not given)	1.04
COC(=O)[C@@]12Oc3ccc(-c4ccc5c(c4O)C(O)=C4C(=O)C[C@H](C)[C@H](O)[C@]4(C(=O)OC)O5)c(O)c3C(O)=C1C(=O)C[C@H](C)[C@@H]2O	0.96
COc1cccc(Oc2c(O)cc(C)cc2CC(=O)c2cc(C)cc(O)c2C(=O)c2c(O)cccc2O)c1C(=O)O	1.09
CC(C)CC1OC23SCC(c4ccccc4)N2C(=O)C1C(C)S3 (stereo not given)	1.19
Cc1ccc(S[C@H]2OC(CO)C(O)[C@@H]3OC(=O)N[C@H]23)cc1 (stereo not given in full)	1.01
OC[C@H]1O[C@H](OC[C@H]2O[C@@H](O)[C@H](O)[C@@H](O)[C@@H]2O)[C@H](O)[C@@H](O)[C@H]1O	0.99
COc1c(N2CC[C@@H](CN)C2)c(F)cc2c(=O)c(C(=O)O)cn(Cc3ccc4ccccc4c3)c12	0.86
COC(=O)CCC(C)C1CCC2C3CC[C@@H]4C[C@H](O)CC[C@]4(C)C3C[C@H](O)[C@]12C (stereo not given in full)	1.05
C=C[C@@](C)(O)CCC1C(=C)C[C@H](OC(C)=O)C2C(C)(C)CCCC12C (stereo not given in full)	1.03
CCOC(=O)O[C@]1(C(=O)COC(=O)CC)CCC2C3CCC4=CC(=O)C=C[C@]4(C)C3[C@@H](O)C[C@@]21C (stereo not given in full)	1.29
CC1(C)C2CCC1(C)C(O)C2 (stereo not given)	0.75
O=C1Cc2cc(O)ccc2O1	0.91
CC(C)(C)Oc1c(F)c(F)nc(F)c1Cl	0.78
C[C@H]1[C@H]2CCC3C4CC=C5C[C@@H](N(C)C)CC[C@]5(C)C4CC[C@@]32CN1C (stereo not given in full)	0.89
C#C[C@H](O)COc1ccc(C(=O)O)cc1	0.57

SMILES	normalised cell number
CNC1C(O[C@@H]2OC(CO)C(N)[C@H](O)C2O)OC2CC(N)[C@@H](OC3C(N)C[C@@H](N)C(O)[C@H]3O)OC2C1O (stereo not given in full)	0.92
COc1ccc2oc(-c3ccccc3OC)cc(=O)c2c1	1.16
COC(=O)[C@H](Cc1ccccc1)NC(=O)/C(=C1\OC(=O)C(c2ccccc2)=C1O)c1ccccc1	0.92
CC(C)[C@@H]1CC[C@]2(CO2)[C@@H]2C(=O)OCC(C(=O)O)=C[C@H]21	1.02
CC(C)(C)OC(=O)NCCCC(NC(=O)C(Cc1ccccc1)NC(=O)OC(C)(C)C)C(=O)O (stereo not given)	1.24
CC(=O)O[C@H]1CC[C@]2(C)C3CC[C@@]4(C)C(CC5O[C@@]6(CCC(C)CO6)[C@@H](C)C54)C3CC[C@@H]2C1 (stereo not given in full)	0.87
O=C(C/C=C/c1ccc(O)c(O)c1)O[C@H](Cc1ccc(O)c(O)c1)C(=O)O	1
NC(CSSCC(N)C(=O)O)C(=O)O (stereo not given)	1.24
O=C1NCC[C@@H]1Oc1ccc(Oc2cnc3ccc(Cl)cc3n2)cc1	1.03
CCN1CCN(c2c(F)cc3c(=O)c(C(=O)O)cn4c3c2OC[C@@H]4C)CC1	1.34
OCC(O)C(O)C(O)C(O)C(O)CO (stereo not given)	0.96
CC1(C)CC2C1CCC1(CBr)CCC3C(CC(=O)O)C(=O)OC32C1 (stereo not given)	1.14
COC(=O)CCC(=O)NC(=O)Cc1ccccc1	1.16
O=C1N[C@@H]2[C@@H](Sc3ccccc3)OC(CO)C(O)[C@@H]2O1 (stereo not given in full)	1
O=c1cc(-c2ccccc2)oc2cc(O)ccc12	1.2
NCC1O[C@@H](OC2C(N)C[C@@H](N)C(OC3OC(CO)[C@@H](O)C(N)[C@H]3O)[C@H]2O)C(O)[C@@H](O)C1O (stereo not given in full)	1.02
CC/C=C1C=C(/C=C/CO)C(=O)O/1	1.05
C[C@@H](O)[C@H]1C(=O)N2C(C(=O)O)=C(SC3CN[C@H](C(=O)N(C)C)C3)[C@H](C)[C@H]12 (stereo not given in full)	0.98
C[C@H](Oc1ccc(Oc2ccc3ncc(Cl)nc3c2)cc1)C(=O)O	1.29
CC(=O)OCC1=C[C@]2(O)CC3=C(CC24O[C@@H]4C1=O)[C@@]1(C)CCCC(C)(C)[C@@H]1CC3 (stereo not given in full)	0.93

same assay, conditions: PC-3E GFP / TEM4-18 mCherry co-culture, imaging cell counts; measured here: mesenchymal TEM4-18 mCherry cell survival; at 1 µM

SMILES	normalised cell number
CC(=O)C1=C(O)C=C2Oc3c(C(N)=O)c(O)cc(O)c3[C@@]2(C)C1=O	1.04
C=C1C(=O)O[C@@H]2C(=O)O[C@@H](CCCCCCCC)[C@H]12	0.89
O=C(Cc1ccccc1)NCC1O[C@@H](OC2C(NC(=O)Cc3ccccc3)C[C@@H](NC(=O)Cc3ccccc3)[C@H](OC3OC(COS(=O)(=O)O)[C@@H](OS(=O)(=O)O)[C@H](NC(=O)Cc4ccccc4)[C@H]3OS(=O)(=O)O)[C@H]2OS(=O)(=O)O)[C@H](OS(=O)(=O)O)[C@@H](OS(=O)(=O)O)C1OS(=O)(=O)O (stereo not given in full)	1.03
CCC(C)[C@H]1O[C@]2(C=C[C@@H]1C)C[C@@H]1C[C@@H](C/C=C(\C)[C@@H](OC3C[C@H](OC)C(O[C@H]4C[C@H](OC)[C@@H](O)[C@H](C)O4)[C@H](C)O3)[C@@H](C)/C=C/C=C3\COC4[C@H](OC)C(C)=C[C@@H](C(=O)O1)[C@]34O)O2 (stereo not given in full)	0.93
Oc1ccc2ccccc2c1Oc1ccc2ccccc2c1	0.79
O=C(O)C(O)C(O)C(O)C(O)C(=O)O (stereo not given)	1.05
COC(=O)[C@@]12Oc3ccc(-c4ccc5c(c4O)C(O)=C4C(=O)C[C@H](C)[C@H](O)[C@]4(C(=O)OC)O5)c(O)c3C(O)=C1C(=O)C[C@H](C)[C@@H]2O	1.1
COc1cccc(Oc2c(O)cc(C)cc2CC(=O)c2cc(C)cc(O)c2C(=O)c2c(O)cccc2O)c1C(=O)O	1.21
CC(C)CC1OC23SCC(c4ccccc4)N2C(=O)C1C(C)S3 (stereo not given)	0.96
Cc1ccc(S[C@H]2OC(CO)C(O)[C@@H]3OC(=O)N[C@H]23)cc1 (stereo not given in full)	0.99
OC[C@H]1O[C@H](OC[C@H]2O[C@@H](O)[C@H](O)[C@@H](O)[C@@H]2O)[C@H](O)[C@@H](O)[C@H]1O	0.91
COc1c(N2CC[C@@H](CN)C2)c(F)cc2c(=O)c(C(=O)O)cn(Cc3ccc4ccccc4c3)c12	0.93
COC(=O)CCC(C)C1CCC2C3CC[C@@H]4C[C@H](O)CC[C@]4(C)C3C[C@H](O)[C@]12C (stereo not given in full)	0.94
C=C[C@@](C)(O)CCC1C(=C)C[C@H](OC(C)=O)C2C(C)(C)CCCC12C (stereo not given in full)	1.08
CCOC(=O)O[C@]1(C(=O)COC(=O)CC)CCC2C3CCC4=CC(=O)C=C[C@]4(C)C3[C@@H](O)C[C@@]21C (stereo not given in full)	1.13
CC1(C)C2CCC1(C)C(O)C2 (stereo not given)	0.9
O=C1Cc2cc(O)ccc2O1	1.14
CC(C)(C)Oc1c(F)c(F)nc(F)c1Cl	0.76
C[C@H]1[C@H]2CCC3C4CC=C5C[C@@H](N(C)C)CC[C@]5(C)C4CC[C@@]32CN1C (stereo not given in full)	0.83
C#C[C@H](O)COc1ccc(C(=O)O)cc1	0.68

SMILES	normalised cell number
CNC1C(O[C@@H]2OC(CO)C(N)[C@H](O)C2O)OC2CC(N)[C@@H](OC3C(N)C[C@@H](N)C(O)[C@H]3O)OC2C1O (stereo not given in full)	1.1
COc1ccc2oc(-c3ccccc3OC)cc(=O)c2c1	0.98
COC(=O)[C@H](Cc1ccccc1)NC(=O)/C(=C1\OC(=O)C(c2ccccc2)=C1O)c1ccccc1	0.9
CC(C)[C@@H]1CC[C@]2(CO2)[C@@H]2C(=O)OCC(C(=O)O)=C[C@H]21	1.05
CC(C)(C)OC(=O)NCCCC(NC(=O)C(Cc1ccccc1)NC(=O)OC(C)(C)C)C(=O)O (stereo not given)	1.1
CC(=O)O[C@H]1CC[C@]2(C)C3CC[C@@]4(C)C(CC5O[C@@]6(CCC(C)CO6)[C@@H](C)C54)C3CC[C@@H]2C1 (stereo not given in full)	0.95
O=C(C/C=C/c1ccc(O)c(O)c1)O[C@H](Cc1ccc(O)c(O)c1)C(=O)O	1.06
NC(CSSCC(N)C(=O)O)C(=O)O (stereo not given)	1.15
O=C1NCC[C@@H]1Oc1ccc(Oc2cnc3ccc(Cl)cc3n2)cc1	0.76
CCN1CCN(c2c(F)cc3c(=O)c(C(=O)O)cn4c3c2OC[C@@H]4C)CC1	1
OCC(O)C(O)C(O)C(O)C(O)CO (stereo not given)	0.91
CC1(C)CC2C1CCC1(CBr)CCC3C(CC(=O)O)C(=O)OC32C1 (stereo not given)	1.02
COC(=O)CCC(=O)NC(=O)Cc1ccccc1	1.08
O=C1N[C@@H]2[C@@H](Sc3ccccc3)OC(CO)C(O)[C@@H]2O1 (stereo not given in full)	0.97
O=c1cc(-c2ccccc2)oc2cc(O)ccc12	0.97
NCC1O[C@@H](OC2C(N)C[C@@H](N)C(OC3OC(CO)[C@@H](O)C(N)[C@H]3O)[C@H]2O)C(O)[C@@H](O)C1O (stereo not given in full)	1.13
CC/C=C1C=C(/C=C/CO)C(=O)O/1	1.06
C[C@@H](O)[C@H]1C(=O)N2C(C(=O)O)=C(SC3CN[C@H](C(=O)N(C)C)C3)[C@H](C)[C@H]12 (stereo not given in full)	0.99
C[C@H](Oc1ccc(Oc2ccc3ncc(Cl)nc3c2)cc1)C(=O)O	1.18
CC(=O)OCC1=C[C@]2(O)CC3=C(CC24O[C@@H]4C1=O)[C@@]1(C)CCCC(C)(C)[C@@H]1CC3 (stereo not given in full)	0.94
